D2 antagonist – HTS Assay for Allosteric Antagonists of the Human D2 Dopamine Receptor: Primary Screen for Antagonists; 340,000 compounds, 2% hits; inhibition, % at 10 µM; HEK293 TREx D2 cells, calcium flux, dopamine EC80; in the data active = inhibition above about 30%; inactive = below that, where a call was filed; note: 0% is about no effect
Target sequence (P14416 whole entry, looked up): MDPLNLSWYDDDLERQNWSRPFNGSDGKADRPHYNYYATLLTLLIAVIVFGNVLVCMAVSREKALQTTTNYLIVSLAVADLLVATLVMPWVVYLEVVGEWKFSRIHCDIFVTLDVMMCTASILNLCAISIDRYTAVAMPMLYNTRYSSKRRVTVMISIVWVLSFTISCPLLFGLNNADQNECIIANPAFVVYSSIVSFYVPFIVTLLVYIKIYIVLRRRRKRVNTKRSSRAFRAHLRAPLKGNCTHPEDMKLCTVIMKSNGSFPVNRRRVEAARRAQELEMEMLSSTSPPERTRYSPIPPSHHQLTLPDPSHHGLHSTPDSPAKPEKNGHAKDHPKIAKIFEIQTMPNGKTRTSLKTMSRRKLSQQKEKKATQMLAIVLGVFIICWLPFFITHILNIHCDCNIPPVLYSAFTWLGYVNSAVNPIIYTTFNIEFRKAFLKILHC
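Overnight-induced (tetracycline, 30 C) HEK293 T-REx cells carrying force-coupled D2 receive a no-wash calcium dye, then compound, then EC80 dopamine at 180 s; signals are read kinetically throughout.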
D2 PAM-1 – HTS Assay for Positive Allosteric Modulators of the Human D2 Dopamine Receptor: Primary Screen for Potentiators. D(2) dopamine receptor (Homo sapiens), P14416. 340,000 compounds, 0.34% hits. potentiation, % at 10 µM. HEK293 T-REx D2, calcium flux, EC20 dopamine potentiation. AID 485347, 2010;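 active = potentiation over 3 SD above the plate norm, cut at about 30% in these data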; note: 0% is about no effect
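Tetracycline-induced Hek293 Trex D2 cells, force-coupled to calcium, loaded with no-wash calcium dye. Compound added with 180 s kinetic read for agonism, then EC20 dopamine and a further 180 s read for potentiation.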
D2 PAM-2 – Beta-Arrestin HTS for Positive Allosteric Modulators of the Human D2 Dopamine Receptor: Potentiators. D(2) dopamine receptor (Homo sapiens), P14416. DiscoveRx D2 beta-arrestin cells, luminescence, 90 min; 100% = 57 uM dopamine signal. potentiation, % (test concentration not listed). 360,000 compounds, 0.23% hits. AID 624464, 2012; in the data active = potentiation above about 50%
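D2 cells co-treated with compound plus 50 nM dopamine (EC20) for 90 min at 37 deg C to detect potentiation. Beta-arrestin recruitment was read as enzyme-fragment luminescence after 1 h at ambient temperature. Full response was set by 57 uM dopamine.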
D2 ag-1 – Beta-Arrestin HTS for Positive Allosteric Modulators of the Human D2 Dopamine Receptor: Agonists | D(2) dopamine receptor (Homo sapiens), P14416 | DiscoveRx PathHunter D2 beta-arrestin, luminescence, 90 min; 100% = 57 uM dopamine signal | activation, % (no concentration beside the values) | 360,000 compounds, 0.084% hits; in the data active = activation above about 40%
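Agonist mode: compounds alone added to overnight-plated D2 PathHunter cells for 90 min at 37 C, with 57 uM final dopamine (EC100) defining full response. Beta-arrestin recruitment detected by chemiluminescent reagent, read after 1 h at ambient temperature.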
D2 ag-2 – HTS Assay for Allosteric Agonists of the Human D2 Dopamine Receptor: Primary Screen for Agonists; AID 485358, 2010; 340,000 compounds, 0.53% hits; D(2) dopamine receptor (Homo sapiens), P14416; activation, % at 2 µM; HEK293 T-REx D2 cells, calcium flux agonist mode;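 active = activation over 3 SD above normal in the single-dose calcium agonist read, cut at about 30% in these data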; note: 0% is about no effect
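Tetracycline-induced HEK293 Trex cells with D2 receptor force-coupled to calcium signaling, plated overnight at 30 C and loaded with no-wash calcium dye. Calcium flux read kinetically for 180 s after compound addition; responses flag agonists.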
* = called active by the depositor; ? = inconclusive; · = no result given. Sampled rows, rich in hits. Any-hit rate of the full collection: about 2.4%.

SMILES	D2 antagonist	D2 PAM-1	D2 PAM-2	D2 ag-1	D2 ag-2
Fc1cccc(F)c1CN1CCN(c2ncccn2)CC1	-3	-14	21	?	33*
O=C(Nc1ccccc1-c1ccccc1)NC1CC2CCCC(C1)N2Cc1ccc(F)cc1 (stereo not given)	52*	-25	-25	-1	0
CC(=O)Nc1ccc(NC(=O)COC(=O)c2ccccc2SCC(=O)N2CCCC2)cc1	14	-3	0	-1	1
COc1ccc(CN2C3CCCC2CC(NC(=O)Nc2ccccc2C)C3)cc1 (stereo not given)	·	·	-20	-1	·
COc1ccccc1N1CCN(C2CCCN(Cc3cccc(O)c3)C2)CC1 (stereo not given)	49*	-19	-2	-2	1
CC(C)(C)C(=O)Nc1ccccc1-c1nc2ccccc2[nH]c1=O	-7	13	-5	15	0
COc1ccc(/C=N/OC(=O)Nc2ccc(Cl)cc2)c(OC)c1	-7	8	-14	-7	-1
COc1cc(O)cc2cc3c(c(O)c12)C(=O)CC(C)(O)O3 (stereo not given)	37*	6	20	4	0
COc1cccc(O)c1CN1CCCC(C(=O)c2cccc(C(F)(F)F)c2)C1 (stereo not given)	49*	-23	-14	-1	1
CN(C)C(=O)c1c(NC(=O)c2ccco2)sc2c1CCCCC2	35*	34*	20	-1	0
O=C(Nc1ccccc1)c1cccc(N2C(=O)C3C4C=CC(C5CC45)C3C2=O)c1 (stereo not given)	32*	0	-2	2	1
COc1cccc(NC(=O)Cn2c(CCC(=O)O)ccc2-c2ccccc2)c1	4	34*	-6	-4	1
c1ccc(-c2cnc(SCCN3CCOCC3)n2CC2CCCO2)cc1 (stereo not given)	34*	-9	-16	1	0
O=S(=O)(NCCS(=O)(=O)N1CCN(c2ccccc2)CC1)c1ccc(Br)cc1	·	-6	·	·	1
CCN1CCN(c2nc(-c3ccccc3Cl)nc3ccccc23)CC1	38*	-15	-10	-8	-1
O=C(CCCN1CCN(c2ccccc2)CC1)c1ccc(F)cc1	·	·	-22	0	·
CC(=O)c1cccc(S(=O)(=O)N2CCC(C(=O)OC3CCOC3=O)CC2)c1 (stereo not given)	43*	11	0	3	1
COc1cccc(/C=N/Nc2ccc(C(=O)O)cc2)c1O	1	0	79*	-1	0
C=CCN=C1S/C(=C\c2ccc(Cl)cc2)C(=O)N1CC=C	80*	-4	-3	1	1
COc1ccc(OC)c(CN2CCCC(C(=O)c3ccccc3SC)C2)c1 (stereo not given)	51*	-18	-20	-4	0
COc1ccc(-c2cc(C3CCN(Cc4cccc(C(F)(F)F)c4)CC3)[nH]n2)cc1	59*	-23	-13	4	-1
CCN(CC)CCN(Cc1cc2cc3c(cc2[nH]c1=O)OCCO3)C(=S)NCC1CCCO1 (stereo not given)	-14	-6	-5	-2	2
COc1cccc(C(=O)CSc2nc3cccnc3n2C)c1	37*	-3	-3	1	1
Cc1ccc(C(=S)N2CCN(Cc3ccccc3)CC2)s1	50*	-32	-9	4	0
C=CCSc1nc2sc(C)c(C)c2c(=O)n1CC=C	12	1	-23	-4	0
CCOC(=O)c1ccc(NC(=O)c2nc[nH]c2C(=O)N2CCc3ccccc3C2)cc1	5	-13	-9	-4	1
Cc1cccc(C(=O)NC(=S)NCc2ccccc2)c1	·	·	-8	-6	·
COc1ccc(NC(=O)C(C(C)C)N2Cc3ccccc3C2=O)cc1 (stereo not given)	·	23	·	·	·
CC(=O)[C@@H]1[C@@H](C(=O)c2ccccc2)[C@]2(C(=O)Nc3ccccc32)[C@H]2C=Cc3cc(F)ccc3N12	7	12	-4	-2	2
Cc1cccc(C)c1OCC(=O)Nc1c(C(=O)c2ccccc2)oc2ccccc12	·	-7	·	·	0

Screens (PubChem)
